The target of assay [1] is Lysosomal acid glucosylceramidase (Homo sapiens) (UniProt P04062). Kind of assay: Glucocerebrosidase-p2 (AID 348; in the data active = potency below about 10 µM; note: potency is the fitted concentration of half-maximal effect). Conditions: purified GBA, blue fluorogenic substrate, 40 min. The essentials: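 Normal human glucocerebrosidase (0.2 nM) with blue fluorogenic substrate (80 uM final) in citrate/phosphate pH 5.9 with 10mM sodium taurocholate, 0.01% tween-20; 40 min RT, NaOH/glycine stop; fluorescence Ex 365/Em 440; AC50 from a titration from 0.6 nM upwards.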

The nature of assay [2]: AP1 Signaling Pathway (AID 357).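 Note: ME-180 reporter cells stimulated with EGF at its EC50 level; % is set by controls: 0 for no effect and ±100 for the full control effect.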 Conditions: ME-180 AP-1-bla reporter, EGF-induced, beta-lactamase ratio, 5 h; at 7.69 µM (top of the series) unless noted. The essentials: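 In this screen, ME-180 cells in Opti-MEM with 0.5% dialyzed FBS received EC50 EGF and compound titrations for 5 h. AP-1 reporter beta-lactamase was detected via CCF4 ratio, giving AC50 for positive and negative modulators.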

Assay [3] deals with Cytochrome P450 1A2 (Homo sapiens) (UniProt P05177). Briefly: p450-cyp1a2 (AID 410; calls by dose curve; note: potency is the fitted concentration of half-maximal effect;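 for activity change, negative = inhibition: -100% = full effect of reference inhibitor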). Conditions: recombinant CYP1A2, luciferin-ME demethylation, luminescence; series mostly up to 11.4 µM. The essentials:
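O-Demethylation of luciferin 6' methyl ether by human CYP1A2 is monitored as luciferase luminescence. Substrate sits at Km (100uM); enzyme is 20nM. Values are scaled to 57 uM furafylline as maximal inhibition.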

Assay [4] in a line: NFAT Signaling Pathway (AID 444).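 Note: carbachol stimulus at about its EC50 of 1 µM final; % is set by controls: 0 for no effect and ±100 for the full control effect.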 Conditions: Jurkat NFAT-bla M1, carbachol, beta-lactamase ratio, 5 h; at 7.69 µM (top of the series) unless noted. An outline of the steps:
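Read-out: CCF4 FRET ratio (460 nm/530 nm) after 1 h RT dye loading, used for %activity and AC50 from titration series. Cells: Jurkat NFAT-β-lactamase/M1 line, treated with compound plus 1 uM carbachol for 5 h, 37 °C.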

Assay [5] deals with Glucocorticoid receptor (Homo sapiens) (UniProt P04150). Briefly: GR-GFP Redistribution (AID 450;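 active = compounds whose dose series gives a full or clear partial fitted curve of increased nuclear translocation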; note: potency is the fitted concentration of half-maximal effect). Conditions: U2OS GR-GFP nuclear translocation, laser cytometry, 2 h.
Assay [6] shares this target. Kind of assay: GR-EFC Redistribution (AID 451; calls by dose curve; note: potency is the fitted concentration of half-maximal effect). Conditions: CHO-K1 GR-EFC translocation, beta-gal luminescence, 2 h. An outline of the steps: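 Translocation of GR-ED fusion to nuclear EA restores b-gal, read by luminescence after 1 h room-temperature detection. Engineered CHO-K1 biosensor cells, 1,000/well, exposed 2 h at 37 C to titrations up to 46 uM final.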
Assay [7] concerns the target Mitogen-activated protein kinase 10 (Mus musculus) (UniProt Q61831). Kind of assay: JNK3 AlphaScreen Assay (AID 530).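 Note: kinase came from lysate of stimulated human HepG2 cells; signal reports phosphorylation of biotinylated GST-cJun 1-79 at Ser73 with 10 µM ATP; % is set by controls: 0 for no effect and ±100 for the full control effect.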 The settings on record: JNK3 lysate, c-Jun phosphorylation; series mostly up to 11.4 µM. An outline of the steps:
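qHTS titrations with 15 min compound pre-incubation before adding ATP (10 uM final). Read-out: AlphaScreen of Ser73-phosphorylated biotin-GST-cJun using HepG2 lysate JNK3 activated by IL-1β and TNFα.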

In assay [8] the target is 3',5'-cyclic-AMP phosphodiesterase 4B (Homo sapiens) (UniProt Q07343). Briefly: qHTS Assay for Inhibitors of PDE-IV (AID 607; active = well fitted activation curve with a large enough effect in the main read-out, with a control signal flat, not every such curve was filed as active; note: % of control where 0% means no effect). Conditions: HEK293 ACTOne CNG channel cells, membrane potential fluorescence; series mostly up to 22.9 µM. The essentials:
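Cell-based read-out of cAMP via a modified cyclic nucleotide-gated channel and membrane potential dye (535/590 nm) in HEK293 cells expressing PDE4 endogenously. Compounds tested up to 22.9 uM final; 100 uM RO 20-1724 reference.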

For assay [9], the target named is Cytochrome P450 2C19 (Homo sapiens) (UniProt P33261). Briefly: qHTS Assay for Inhibitors and Substrates of Cytochrome P450 2C19 (AID 899; active = well fitted curve in the direction sought with a large enough effect; an effect the other way counts as inactive or inconclusive; note: nearly all actives have a fitted effect of over 60% in size; note: potency is the fitted concentration of half-maximal effect). The settings on record: recombinant CYP2C19, luciferin-H EGE luminescence; series mostly up to 11.4 µM. The essentials:
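Luminescence readout of luciferin formed from 10uM Luciferin-H EGE (KM level) by 5 nM CYP2C19 in 50mM KPO4. 60 min NADPH-driven reaction at 37C after 10 min compound preincubation; data scaled to 57uM ketoconazole inhibition.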

Assay [10] has as its target Cytochrome P450 2C9 (Homo sapiens) (UniProt P11712). Kind of assay: qHTS Assay for Inhibitors and Substrates of Cytochrome P450 2C9 (AID 883; active = well fitted curve in the direction sought with a large enough effect; an effect the other way counts as inactive or inconclusive; note: nearly all actives have a fitted effect of over 60% in size; note: potency is the fitted concentration of half-maximal effect). Conditions: recombinant CYP2C9, luciferin-H luminescence, 60 min; series mostly up to 11.4 µM. The essentials:
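Luminescent read-out of deoxyluciferin hydroxylation, normalized to 57uM sulphaphenazole (AC100). Reaction: 10nM enzyme, 100uM Luciferin-H (equal to KM), 25mM KPO4, 10 min compound preincubation, then 60 min with NADPH regeneration, both at 37C.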

Assay [11] addresses Cytochrome P450 3A4 (Homo sapiens) (UniProt P08684). Briefly: qHTS Assay for Activators of Cytochrome P450 3A4 (AID 885; active = well fitted curve in the direction sought with a large enough effect; an effect the other way counts as inactive or inconclusive; note: nearly all actives have a fitted effect of over 65% in size). Conditions: recombinant CYP3A4, Luciferin-PPXE luminescence, 60 min; series mostly up to 11.4 µM. The essentials: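 Luminescent readout of luciferin formed from 25 uM Luciferin-PPXE (KM level) by 20 nM CYP3A4 in 200 mM KPO4, with 60 min NADPH-driven reaction at room temperature after 10 min compound exposure. Ketoconazole (57 uM) defined 100% inhibition.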

Assay [12] can be described thus: Stat Signaling Pathway (AID 446).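 Note: ME-180 cervical cancer cells given 40 pM IL-6 alongside compound; SIE-controlled beta-lactamase reporter measured as 460/530 nm FRET emission ratio; % is set by controls: 0 for no effect and ±100 for the full control effect.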 Conditions: ME-180 (cervical carcinoma) SIE beta-lactamase reporter, IL-6 stimulated, 5 h; at 7.69 µM (top of the series) unless noted. The essentials:
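FRET read-out (405 nm excitation, 460/530 nm emission) of a beta-lactamase reporter under a STAT-inducible element in ME-180 cervical carcinoma cells. Cells with compound receive 40 pM IL-6 for 5 h. Values are normalised to AC90 stimulation and AC90 JAK-inhibitor controls.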

Assay [13] has as its target Cytochrome P450 2D6 (Homo sapiens) (UniProt P10635). Kind of assay: qHTS Assay for Inhibitors and Substrates of Cytochrome P450 2D6 (AID 891; active = well fitted curve in the direction sought with a large enough effect; an effect the other way counts as inactive or inconclusive;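 note: luciferin methyl ether substrate demethylated by CYP2D6 with NADPH regeneration; % is set by controls: 0 for no effect and ±100 for the full control effect; nearly all actives have a fitted effect of over 60% in size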). Conditions: recombinant CYP2D6, luciferin-ME EGE luminescence; series mostly up to 11.4 µM. An outline of the steps:
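Luminescent read-out of luciferin formed by 5 nM human CYP2D6 demethylating 30 uM Luciferin-ME EGE (Km level) over 60 min at room temperature after NADPH regeneration addition. Data normalized to full inhibition by 1.43 uM quinidine.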

Assay [14] addresses ATP-dependent 6-phosphofructokinase (Trypanosoma brucei brucei) (UniProt O15648). Kind of assay: qHTS Assay to Find Inhibitors of T. brucei phosphofructokinase: hit validation (AID 492961; active = well fitted curve in the direction sought with a large enough effect; an effect the other way counts as inactive or inconclusive). Conditions: T. brucei PFK, ADP-Glo luminescence; series mostly up to 51.4 µM. The essentials:
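ADP-Glo luminescence read-out of ADP formed by 1.25 nM PFK from 0.1 mM ATP and 0.5 mM F6P (TEA pH 8.0, 45 min, RT). Compounds titrated; activity normalized to no-enzyme and full-enzyme controls.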

Assay [15] is described as follows: qHTS profiling for inhibitors of Plasmodium falciparum proliferation (AID 504749; active = well fitted curve in the direction sought with a large enough effect; an effect the other way counts as inactive or inconclusive;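 note: 0% = DMSO vehicle and full inhibition = artemisinin control; nearly all actives have a fitted effect of over 60% in size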). Conditions: P. falciparum in erythrocytes, SYBR Green DNA, 72 h, at 28.7 µM (top of the series). The essentials: (§1)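 SYBR Green fluorescence of parasite DNA, read after lysis and overnight dark incubation, measured growth over 72 h in erythrocyte culture at 0.3% parasitemia and 2.5% hematocrit. Data normalised to DMSO and 0.29 uM artemisinin, with plate-drift correction.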

The next assay relates to AS120. The description is as above. The settings on record: P. falciparum in erythrocytes, SYBR Green DNA, 72 h; series mostly up to 28.7 µM. The essentials:
as §1

A further assay relates to CP203. Described as above. The settings on record: P. falciparum in erythrocytes, SYBR Green DNA, 72 h; series mostly up to 28.7 µM. An outline of the steps:
as §1

Another assay relates to W2. The description is as above. Conditions: P. falciparum in erythrocytes, SYBR Green DNA, 72 h; series mostly up to 28.7 µM. An outline of the steps: as §1

Unmarked numbers belong to inactive results. Inconclusive results are not listed. The source made the active and inactive calls. Unless noted, calls come from the whole dose curve; as a rule, active = well fitted curve in either direction with a large enough effect (not every such curve was filed as active); inconclusive = small, poorly fitted or top-dose-only effect, or another doubt; inactive = flat fitted curve, though single readings scatter.

Cytochrome P450 1A2 (Homo sapiens), sequence (P05177 whole entry, looked up): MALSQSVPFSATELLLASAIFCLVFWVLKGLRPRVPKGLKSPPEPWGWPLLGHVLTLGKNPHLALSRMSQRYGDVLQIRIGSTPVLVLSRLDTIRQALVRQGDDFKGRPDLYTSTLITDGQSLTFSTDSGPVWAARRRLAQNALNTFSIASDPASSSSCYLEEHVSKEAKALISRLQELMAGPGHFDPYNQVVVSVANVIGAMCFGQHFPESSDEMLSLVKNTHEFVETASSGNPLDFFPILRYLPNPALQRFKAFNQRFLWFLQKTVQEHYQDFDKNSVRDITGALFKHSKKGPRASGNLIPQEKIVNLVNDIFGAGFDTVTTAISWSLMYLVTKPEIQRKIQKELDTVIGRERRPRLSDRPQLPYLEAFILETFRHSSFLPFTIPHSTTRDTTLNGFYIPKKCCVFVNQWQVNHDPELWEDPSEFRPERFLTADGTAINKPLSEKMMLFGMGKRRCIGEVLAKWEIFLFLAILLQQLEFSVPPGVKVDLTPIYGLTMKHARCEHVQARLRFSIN
Lysosomal acid glucosylceramidase (Homo sapiens), sequence (P04062 whole entry, looked up): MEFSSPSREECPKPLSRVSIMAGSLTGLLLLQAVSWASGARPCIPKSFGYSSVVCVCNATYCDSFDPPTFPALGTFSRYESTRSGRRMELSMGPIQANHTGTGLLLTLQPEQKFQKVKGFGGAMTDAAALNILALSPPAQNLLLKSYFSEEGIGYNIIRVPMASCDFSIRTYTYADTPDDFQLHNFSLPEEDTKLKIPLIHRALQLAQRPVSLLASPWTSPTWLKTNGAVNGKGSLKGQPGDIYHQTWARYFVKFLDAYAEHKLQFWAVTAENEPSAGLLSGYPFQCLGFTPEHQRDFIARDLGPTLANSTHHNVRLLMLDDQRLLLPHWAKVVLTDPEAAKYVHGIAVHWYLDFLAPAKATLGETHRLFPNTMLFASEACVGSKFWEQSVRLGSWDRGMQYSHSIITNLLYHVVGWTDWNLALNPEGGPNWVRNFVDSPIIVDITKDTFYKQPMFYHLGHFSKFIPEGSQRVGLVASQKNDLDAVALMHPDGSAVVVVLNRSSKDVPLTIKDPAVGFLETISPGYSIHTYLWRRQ
3',5'-cyclic-AMP phosphodiesterase 4B (Homo sapiens), sequence (Q07343 whole entry, looked up): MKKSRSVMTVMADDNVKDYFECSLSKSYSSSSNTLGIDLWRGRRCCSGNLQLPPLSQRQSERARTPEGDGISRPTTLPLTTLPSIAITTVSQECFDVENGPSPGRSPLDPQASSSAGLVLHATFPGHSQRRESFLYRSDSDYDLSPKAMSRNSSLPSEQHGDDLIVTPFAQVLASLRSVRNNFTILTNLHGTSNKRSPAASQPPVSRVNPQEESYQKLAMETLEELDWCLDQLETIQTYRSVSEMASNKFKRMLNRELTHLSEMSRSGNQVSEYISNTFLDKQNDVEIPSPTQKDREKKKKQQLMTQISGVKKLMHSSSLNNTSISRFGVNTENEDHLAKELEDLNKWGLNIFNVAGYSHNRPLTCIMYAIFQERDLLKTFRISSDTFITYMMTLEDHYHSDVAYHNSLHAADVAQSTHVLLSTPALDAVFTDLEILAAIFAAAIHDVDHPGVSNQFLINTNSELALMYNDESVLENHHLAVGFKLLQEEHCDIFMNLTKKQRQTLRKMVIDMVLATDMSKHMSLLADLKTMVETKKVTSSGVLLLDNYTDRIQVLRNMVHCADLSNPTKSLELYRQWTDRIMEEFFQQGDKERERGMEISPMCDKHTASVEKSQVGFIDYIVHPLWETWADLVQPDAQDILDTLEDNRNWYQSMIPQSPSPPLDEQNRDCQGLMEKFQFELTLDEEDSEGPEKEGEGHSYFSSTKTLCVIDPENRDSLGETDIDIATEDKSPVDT
Glucocorticoid receptor (Homo sapiens), sequence (P04150 whole entry, looked up, the tested form may be a part): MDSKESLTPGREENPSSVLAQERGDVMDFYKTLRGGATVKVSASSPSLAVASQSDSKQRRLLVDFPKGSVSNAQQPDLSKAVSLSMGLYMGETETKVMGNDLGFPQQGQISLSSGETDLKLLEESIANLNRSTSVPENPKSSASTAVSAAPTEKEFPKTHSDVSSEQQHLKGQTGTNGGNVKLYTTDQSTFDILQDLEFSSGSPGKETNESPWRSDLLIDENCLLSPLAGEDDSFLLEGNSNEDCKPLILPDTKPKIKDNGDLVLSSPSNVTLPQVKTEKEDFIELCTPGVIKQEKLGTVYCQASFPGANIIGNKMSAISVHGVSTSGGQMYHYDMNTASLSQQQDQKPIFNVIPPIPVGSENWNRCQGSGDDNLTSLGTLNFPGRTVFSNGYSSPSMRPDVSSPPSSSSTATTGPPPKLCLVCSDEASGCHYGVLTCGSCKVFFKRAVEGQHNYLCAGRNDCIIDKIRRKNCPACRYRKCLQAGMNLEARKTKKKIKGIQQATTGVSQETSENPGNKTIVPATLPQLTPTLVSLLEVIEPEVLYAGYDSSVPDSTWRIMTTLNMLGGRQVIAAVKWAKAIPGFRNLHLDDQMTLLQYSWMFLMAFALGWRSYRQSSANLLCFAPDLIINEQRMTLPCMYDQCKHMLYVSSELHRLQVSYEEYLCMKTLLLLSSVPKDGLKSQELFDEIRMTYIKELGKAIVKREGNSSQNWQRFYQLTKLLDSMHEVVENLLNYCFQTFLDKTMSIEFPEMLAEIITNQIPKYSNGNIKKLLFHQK
Cytochrome P450 2C19 (Homo sapiens), sequence (P33261 whole entry, looked up): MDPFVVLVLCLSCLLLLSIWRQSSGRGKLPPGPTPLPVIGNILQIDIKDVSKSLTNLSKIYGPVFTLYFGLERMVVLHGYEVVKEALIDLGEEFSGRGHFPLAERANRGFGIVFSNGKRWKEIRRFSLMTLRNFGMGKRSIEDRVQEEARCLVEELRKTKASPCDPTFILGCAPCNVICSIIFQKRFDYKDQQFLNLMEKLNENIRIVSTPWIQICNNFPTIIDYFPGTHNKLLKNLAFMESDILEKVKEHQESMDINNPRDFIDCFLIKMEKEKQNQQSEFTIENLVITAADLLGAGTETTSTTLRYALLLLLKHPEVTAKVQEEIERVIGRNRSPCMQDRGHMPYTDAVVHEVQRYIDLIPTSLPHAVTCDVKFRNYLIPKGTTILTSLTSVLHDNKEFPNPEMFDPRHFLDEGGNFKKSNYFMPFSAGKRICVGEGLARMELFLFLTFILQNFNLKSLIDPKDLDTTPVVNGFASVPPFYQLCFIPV
Cytochrome P450 2C9 (Homo sapiens), sequence (P11712 whole entry, looked up): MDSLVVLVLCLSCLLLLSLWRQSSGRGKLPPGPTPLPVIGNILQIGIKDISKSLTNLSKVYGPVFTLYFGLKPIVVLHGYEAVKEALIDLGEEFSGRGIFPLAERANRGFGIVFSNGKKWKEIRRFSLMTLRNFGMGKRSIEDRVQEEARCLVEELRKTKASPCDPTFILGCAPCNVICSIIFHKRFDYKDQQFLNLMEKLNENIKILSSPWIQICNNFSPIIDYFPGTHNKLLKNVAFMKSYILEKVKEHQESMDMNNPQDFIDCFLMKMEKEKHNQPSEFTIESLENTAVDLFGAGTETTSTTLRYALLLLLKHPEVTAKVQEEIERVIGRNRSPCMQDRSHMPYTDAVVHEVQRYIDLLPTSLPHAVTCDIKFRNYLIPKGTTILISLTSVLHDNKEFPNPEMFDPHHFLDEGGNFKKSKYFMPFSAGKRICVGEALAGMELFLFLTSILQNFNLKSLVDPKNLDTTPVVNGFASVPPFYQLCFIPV
Cytochrome P450 2D6 (Homo sapiens), sequence (P10635 whole entry, looked up): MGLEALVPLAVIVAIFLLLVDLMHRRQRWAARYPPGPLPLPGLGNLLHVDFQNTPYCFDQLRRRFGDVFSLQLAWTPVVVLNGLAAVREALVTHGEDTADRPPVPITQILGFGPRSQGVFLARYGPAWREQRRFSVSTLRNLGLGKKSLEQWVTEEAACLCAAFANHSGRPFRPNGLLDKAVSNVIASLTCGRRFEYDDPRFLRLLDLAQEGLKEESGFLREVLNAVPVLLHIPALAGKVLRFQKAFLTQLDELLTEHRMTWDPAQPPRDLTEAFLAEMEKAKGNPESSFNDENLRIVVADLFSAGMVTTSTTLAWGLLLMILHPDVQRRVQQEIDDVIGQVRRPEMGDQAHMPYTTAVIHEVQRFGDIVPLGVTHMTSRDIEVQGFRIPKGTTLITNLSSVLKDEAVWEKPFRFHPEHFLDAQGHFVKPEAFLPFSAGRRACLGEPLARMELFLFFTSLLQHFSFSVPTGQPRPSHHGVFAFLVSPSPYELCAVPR
Cytochrome P450 3A4 (Homo sapiens), sequence (P08684 whole entry, looked up): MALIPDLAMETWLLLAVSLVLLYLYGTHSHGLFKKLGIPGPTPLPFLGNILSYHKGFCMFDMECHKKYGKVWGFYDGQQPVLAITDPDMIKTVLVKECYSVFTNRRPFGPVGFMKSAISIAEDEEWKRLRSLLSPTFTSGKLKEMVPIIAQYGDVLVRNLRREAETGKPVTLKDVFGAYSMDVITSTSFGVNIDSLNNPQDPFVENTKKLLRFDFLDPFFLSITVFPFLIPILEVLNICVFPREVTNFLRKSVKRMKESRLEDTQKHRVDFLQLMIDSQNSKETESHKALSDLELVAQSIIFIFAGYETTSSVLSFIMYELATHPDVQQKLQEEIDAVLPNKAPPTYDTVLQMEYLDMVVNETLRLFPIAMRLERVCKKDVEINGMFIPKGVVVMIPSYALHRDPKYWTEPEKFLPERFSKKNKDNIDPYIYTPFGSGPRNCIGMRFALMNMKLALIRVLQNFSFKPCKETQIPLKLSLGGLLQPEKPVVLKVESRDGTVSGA

As to `CC(C)(C)c1ccc(NS(=O)(=O)c2ccc(N)cc2)cc1`, the Potency in assay [1] was greater than 11.4 µM; in [3], 3.16 µM (active); in assay [5], greater than 46 µM; in assay [6] it was greater than 9.22 µM; in assay [9] it was 0.398 µM (active). Besides, the activity change, negative = inhibition is 3% in assay [2] and -2.46% in assay [4]. Further, the Potency entry in [7] and in assay [8] was “inactive” throughout.
As to `COC(=O)CC[C@@H](C)[C@H]1CC[C@H]2[C@H]3CC[C@H]4C[C@@H]5CC[C@@]4(C)C3(O5)[C@@H](Br)[C@@H](Br)[C@@]12C`, the Potency in assay [1] is greater than 11.4 µM; in assay [5], greater than 46 µM; in assay [6], greater than 9.22 µM; in assay [10], 2.51 µM (active). For the same compound, the activity change, negative = inhibition is 21.4% in assay [2] and 8.56% in assay [4]. In addition, the Potency result in [3], in assay [8] and in assay [11] was “inactive” each time.
Take `C[N+](C)(C)c1ncnc2c1ncn2[C@@H]1CCCCO1`: the Potency is greater than 11.4 µM in assay [1], greater than 46 µM in assay [5] and greater than 9.22 µM in [6]. In addition, the activity change, negative = inhibition in [2] is 10.7%; in assay [3] it was 2.3% [at 2.29 µM]; in assay [4], 5.08%. Besides, the Potency entry in assay [7], in assay [8] and in assay [9] was “inactive” in each case.
Turning to `COc1cccc2c1C(=O)c1c(O)c3c(c(O)c1C2=O)C[C@](O)(C(=O)CO)C[C@@H]3O[C@H]1C[C@H](N)[C@@H](O)[C@H](C)O1`, the Potency in assay [1] is greater than 11.4 µM; in assay [5], greater than 46 µM; in assay [6] it was greater than 9.22 µM. In addition, the activity change, negative = inhibition in assay [2] is 13.6%. Besides, the Potency entry in [3], in [7], in assay [8], in [10], in assay [13] and in [9] was “inactive” in each case. Besides, the Potency result in the assay with AS120, with CP203 and with W2 was “inactive” in each case. Also, the figures for the activity, negative = inhibition in [12], in [15] (parasite line A) and in assay [15] (parasite line B) were 15.8%, 6.65% and 5.26%, respectively. Further, the outcome in assay [14] was inactive.
Take `CN(C)CCC(=O)[C@@]1(O)CC[C@H]2[C@H]3CC=C4C[C@@H](O)CC[C@]4(C)[C@H]3CC[C@]21C`: the Potency in assay [1] is greater than 11.4 µM; in assay [5] it was greater than 46 µM; in assay [6], greater than 9.22 µM. Also, in assay [2], the activity change, negative = inhibition is 3.32%. Besides, the Potency entry in assay [3], in assay [7] and in [8] was “inactive” in each case. In assay [12], the activity, negative = inhibition is -18.3%.
Regarding `c1ccc(NCCSc2nc3ccccc3s2)cc1`, the Potency in [1] is greater than 11.4 µM; in assay [3] it was 0.501 µM (active); in assay [5] it was greater than 46 µM; in assay [6] it was greater than 9.22 µM; in assay [9] it was 0.398 µM (active). For the same compound, the activity change, negative = inhibition in assay [2] is 2.9%; in assay [4], -14.1%. Moreover, the Potency result in [7] and in assay [8] was “inactive” each time.
Turning to `C[C@@]12CC[C@@H]3[C@H](CCC4=CC(=O)CC[C@]43C)[C@@H]1CC[C@@H]2C(=O)Cn1cnc2c(=S)nc[nH]c21`, the Potency was greater than 11.4 µM in assay [1], greater than 46 µM in assay [5] and greater than 9.22 µM in assay [6]. Also, the activity change, negative = inhibition in [2] is 2.82%. Also, the Potency entry in [3], in [7] and in assay [8] was “inactive” in each case. In addition, the activity, negative = inhibition in assay [12] was -2.06%.
